{
  "source": "the OligoGym collection",
  "data": [
    {"target": "APLNR", "assay": "pooled miR-30 sensor sort-seq; sequence = guide strand", "details": "shRNA", "values": [
      {"sequence": "TAATTATCTGCTGACACACAGC", "sensor-assay potency score (higher = more potent)": -0.776},
      {"sequence": "TACAGCGTCTTCACCAGGTGGT", "sensor-assay potency score (higher = more potent)": 0.0282},
      {"sequence": "TTATCTGCTGACACACAGCCCA", "sensor-assay potency score (higher = more potent)": -0.574},
      {"sequence": "TTGACGTAGCTGATGCAGGTGC", "sensor-assay potency score (higher = more potent)": 0.046},
      {"sequence": "TTGACGAAGATGAGGTAGCTGC", "sensor-assay potency score (higher = more potent)": -0.686},
      {"sequence": "AAGTACAACACACACAGACAAG", "sensor-assay potency score (higher = more potent)": -1.41},
      {"sequence": "TTTTACTGCGTCCAGACTCAGG", "sensor-assay potency score (higher = more potent)": -1.25},
      {"sequence": "TAGCTGGCTGACTTCTCCCCAC", "sensor-assay potency score (higher = more potent)": -0.754},
      {"sequence": "TGGAGCACTAATTATCTGCTGA", "sensor-assay potency score (higher = more potent)": -0.596},
      {"sequence": "TAACAGGTCAGCATGATGGTGA", "sensor-assay potency score (higher = more potent)": 0.0238},
      {"sequence": "TTTGAGGACAGCTCTGGGCAGA", "sensor-assay potency score (higher = more potent)": -0.516},
      {"sequence": "TGGATTTCTCGTGCATCTGTTC", "sensor-assay potency score (higher = more potent)": -1.45},
      {"sequence": "TAGCAATGAAGATATCAGCTGA", "sensor-assay potency score (higher = more potent)": 0.487},
      {"sequence": "TATCTAGTCAGTGTCATGGTGC", "sensor-assay potency score (higher = more potent)": -0.323},
      {"sequence": "TAGCACTGCACCTTAGTGGTGT", "sensor-assay potency score (higher = more potent)": 0.437}
    ]}
  ]
}
